FAS TE block – blocks the thioesterase domain of human fatty acid synthase; recombinant FAS-TE, OMFH fluorogenic substrate, fluorescence endpoint; inhibition, % at 15 µM; actives 0.67% (n = 360,000); P49327;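 active = compounds whose normalised, plate-corrected inhibition of enzyme fluorescence in the single-dose primary screen is 50% or more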;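 note: 0% = DMSO with enzyme and 100% = substrate without enzyme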
MPTP block – inhibitors of mitochondrial permeability transition pore; isolated mouse mitochondria, Ca2+ swelling absorbance, 30 min; inhibition, % at 10 µM; actives 1.4% (n = 360,000); AID 602449;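 active = inhibition of 50% or more, scaled per plate between neutral and stimulator controls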;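 note: 0% = DMSO wells given calcium and 100% = 1 mM EGTA wells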
CR mimetic SO – caloric restriction mimetics inhibiting age-related superoxide in yeast | superoxide response (% of plate mean), % at 10 µM | actives 0.18% (n = 330,000) | AID 2690 | S. cerevisiae aged cells, superoxide DHE fluorescence; active compounds read low;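 active = superoxide response under a set limit, about three screen SD below normal, cut at about 65% in these data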;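 note: yeast aged for seven days with compound at 30 °C before DHE staining; 100% = average MFI of all compound-treated wells on the plate with controls excluded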
aDG glyco up – increases alpha dystroglycan glycosylation. activation, % at 10 µM. Pro5-aDG cells, alpha-DG glycosylation AlphaScreen (IIH6); 0% Pro5, 100% B10-LARGE cell signal. actives 0.22% (n = 360,000);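 active = activation of at least 8% versus controls, or a plate z-score of at least 8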;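 note: Pro5 are CHO cells carrying HIG-tagged alpha-DG that lacks glycosylation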
H9c2 protect – myocardial damage modulation in H9c2 cells | H9c2 cardiomyocytes, H2O2 injury protection, ATPLite, 2 h | protection from H2O2 cell death, % at 20 µM | AID 588492 | actives 0.63% (n = 360,000);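 active = compounds giving at least 50% protection of heart cells from peroxide-induced death in the single-dose screen, raw or plate-pattern-corrected value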;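 note: 0% = DMSO wells with peroxide and 100% = DMSO wells without peroxide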
Mot1-301 SUMO – blocks SUMOylation pathway, rescuing yeast Mot1-301 growth. S. cerevisiae Mot1-301 growth rescue, ATP luminescence, 38.5C; percent above DMSO median, 100 means doubled. growth rescue, % at 18.8 µM. actives 1% (n = 320,000). AID 2716;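 active = every valid replicate shows activation above 250% relative to neutral control wells; inactive = the rest, any valid replicate at or below 250%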;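 note: OY570 slx delta 5 strain wells were the positive control but not used for scaling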
MPTP counter – Rhodamine 123 counter-screen of mitochondrial pore hits. shares compounds with MPTP block. isolated mitochondria, membrane potential, Rhodamine 123 fluorescence. inhibition, % at 10 µM. actives 78% (n = 5,000); in the data active = inhibition above about 22%;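 note: 0% = DMSO vehicle and 100% = positive control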
MPTP abs DR – MPTP inhibition, dose response swelling confirmation | shares compounds with MPTP block | isolated mitochondria swelling, absorbance | IC50, µM | actives 58% (n = 780); in the data active = IC50 below about 20 µM
MPTP counter DR – MPTP inhibitor counter-screen activity, dose response | shares compounds with MPTP block | IC50, µM | actives 49% (n = 780) | isolated mitochondria counterscreen, fluorescence read-out; in the data active = IC50 below about 80 µM
* hit, by the source's call; i = inactive; · = no result given; ! = not confirmed by another sample. Hits are enriched below; roughly 3.8% of the tested compounds scored in any of these assays.

SMILES	FAS TE block	MPTP block	CR mimetic SO	aDG glyco up	H9c2 protect	Mot1-301 SUMO	MPTP counter	others
CCC(=O)NC(C)c1cc(Cl)c2cccnc2c1O (stereo not given)	2	-4	89	0	34	-24	·
CC(C)=C(C#N)c1nc2ccccc2s1	3	0	93	0	-4	18	·
Cc1ccc2[nH]c(=O)c(CN(CCCN(C)C)C(=S)NCCc3ccccc3)cc2c1	0	86*	110	2	3	34	-10	MPTP abs DR=12*;MPTP counter DR=>80
Cc1onc(-c2ccccc2)c1C(=O)NNC(=S)NC(=O)c1ccc(Br)cc1	1	68*	187	0	1	-13	29*
COc1cc2c(c(OC)c1OC)C(c1ccccc1C)CC(=O)O2 (stereo not given)	4	1	100	0	19	·	·
O=C1NC[C@@H](CCCCN2C[C@H](Cc3ccc(O)cc3)N(Cc3ccccc3)C(=O)C2=O)N(CCC2CCCCC2)C1=O	0	-2	·	0	·	·	·
O=C(CSCc1ccccc1)Nc1ccc(F)c(F)c1	13	71*	98	0	-2	57	63*
CC(NC(=O)Nc1ccc(Cl)c(Cl)c1)C(c1ccccc1)N1CCOCC1 (stereo not given)	33	89*	87	0	-10	-8	95*
CCOc1ccc(Br)cc1/C(C)=N\NC1=NCCN1	-199	108*	93	1	-28	-4	67*
O=C(NC12CC3CC(CC(C3)C1)C2)c1cc2nc(-c3ccco3)cc(C(F)(F)F)n2n1	22	5	108	0	-9	20	·
Cc1ccc(/C=C2\SC(=S)N(CCC(=O)NNC(=O)c3cccnc3)C2=O)cc1	-7	65*	94	0	-20	4	59*
O=C(Nc1cccc(Cl)c1)Nc1ccnc(-c2cccnc2)n1	2	77*	121	0	47	-8	87*
CC(=O)c1cccc(NC(=O)Nc2ccc3c(c2)N(C)C(=O)CS3)c1	9	90*	107	0	52*	12	76*
CCc1ccc(OCC(O)CN2CCC(CN3C(=O)c4cccc5cccc(c45)C3=O)CC2)cc1 (stereo not given)	-1	84*	85	4	-16	-15	0	MPTP abs DR=4.9*;MPTP counter DR=20*
CN(Cc1ccc(OC(F)F)cc1)C(=O)c1cccc(S(=O)(=O)N2CCN(Cc3ccccc3)CC2)c1	25	58*	·	3	-16	·	99*
COc1ccccc1C1(CCNC(C)c2cccs2)CCOC(C(C)C)C1 (stereo not given)	0	2	111	0	-1	-1	·
CC(C)CCC(=O)N1CCOC1=O	-12	5	109	0	-1	5	·
COc1ccc(S(=O)(=O)Nc2ccc(Cc3ccncc3)cc2)cc1OC	-2	66*	90	0	-10	-8	78*
Cc1ccccc1-c1cnc(C(O)c2ccc(Cl)c(F)c2)[nH]1 (stereo not given)	17	4	·	0	-6	·	·
O=C(O)c1ccccc1NC(c1ccccc1)c1ccc(Cl)cc1 (stereo not given)	6	1	101	0	-6	6	·
CCOc1cc(CNCCO)cc(Br)c1OCc1ccc(Cl)cc1	-10	90*	108	1	-40	18	-23	MPTP abs DR=3.8*;MPTP counter DR=61*
CCc1cc(Cl)c(OC)c(C(=O)NC[C@@H]2CCCN2CC)c1O	4	78*!	103	0	12	12	-6	MPTP abs DR=9*;MPTP counter DR=>80
Cc1cc(C(=O)CSc2nnc(-c3ccccc3F)o2)c(C)n1Cc1cccs1	24	54*	92	0	-16	1	29*
